# Laboratory results reported in PubChem BioAssay AID463219 (Sanford-Burnham Center for Chemical Genomics, 2010).
# Some of the results follow. The source made the active and inactive calls.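 How the source made its calls: active means cytotoxicity above 50% in each of four replicates; inactive means the rest.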
# Experiment: viability loss in mouse AML12 liver cells – cell-based, single concentration, cytotoxicity control for hepatic lipid droplet formation project, confirmation (AID 463219);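 further: compound exposure lasted overnight at 37 °C before the ATP read; 0% = DMSO-treated cells and 100% = wells with no cells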
# Conditions: AML12 mouse hepatocyte viability, ATP luminescence; at 50 µM; active compounds read high; cells loaded with 100 µM oleic acid
row,Compound,cytotoxicity
1,COc1cccc(/C=C(/CC(=O)Nc2ccc(N3CCOCC3)cc2)c2nc3ccccc3s2)c1,9.53% (inactive)
2,Cn1c(=O)[nH]c(=O)c2c1nc(N1CCN(C(c3ccccc3)c3ccccc3)CC1)n2CCO,77.5% (active)
3,Cc1cc(NC(=O)CSc2nc(C(C)C)nc3sc4c(c23)CCC(C)C4)no1 (stereo not drawn),10.1% (inactive)
4,CCOc1ccc(CCNC(=O)CCc2nnc3ccc(N4CCCC4)nn23)cc1OCC,2.1% (inactive)
5,Cc1cc(C(=O)NC2CCCc3c2cnn3-c2cccc(C)c2C)c(C)o1 (stereo not drawn),14.5% (inactive)
6,CCCN(CCC)c1ccc(C(O)c2nnc(-c3ccccc3)o2)cc1 (stereo not drawn),6.65% (inactive)
7,CCCc1ccc(-c2csc(NC(=O)Cc3cccs3)n2)cc1,14% (inactive)
8,O=C1Nc2ccc(Br)cc2/C1=N/N=C/C1=C(N2CCOCC2)C(=C\c2ccccc2)/CC1,-0.325% (inactive)
9,COc1ccc(/C=C(\NC(=O)c2ccc(OCC(C)C)cc2)C(=O)OCc2ccco2)cc1,7.73% (inactive)
10,COc1ccc(C(C(=O)NC(C)(C)C)N(Cc2ccc(F)cc2)C(=O)CCC(=O)Nc2cc(C)on2)cc1 (stereo not drawn),10.5% (inactive)
11,Cc1ccc(N2C(=O)C(NC(=O)c3c(F)cccc3F)(C(F)(F)F)C3=C2CC(C)(C)CC3=O)cc1 (stereo not drawn),13.2% (inactive)
12,COc1ccc(Cl)cc1NC(=O)CN(C)C(=O)CCCc1c[nH]c2ccccc12,22.5% (inactive)
13,CCOc1ccc(CCNC(=O)Nc2ccccc2)cc1OCC,12.3% (inactive)
